PubChem BioAssay
Calls of active or inactive are those of the source. Unless noted, how the calls were made is not given here.

Columns and labels:
[1] = test system: Wnt5a (protein binding on small-molecule microarray); experiment: small molecules binding Wnt5a protein – biophysical, small-molecule microarray, 635/667 nm fluorescence, primary screen (AID 1142); details: 635 nm fluorescence, higher = more signal;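 further: fluorescence read at 667 nm with signal to noise per printed feature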
[2] = ATP-based viability of Huh7 replicon cells – cell-based, CellTiter-Glo luminescence, basal, 48 h, cytotoxicity control for HCV replication inhibitor project, primary screen (AID 1143); details: higher = more signal, called active from +8 up or from −8 down;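 further: Huh7 hepatoma cells carrying a hepatitis C replication reporter with no stimulus; test concentration not given here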
[3] = Pseudomonas biofilm growth suppression – PAO1 strain, BacTiter-Glo luminescence, LB-PBS, primary screen (AID 1144); details: P. aeruginosa PAO1 biofilm, 12 h, higher = more signal
[4] = basal CRE-LacZ reporter activity in PC12 – cell-based, unstimulated, primary screen (AID 1145); details: no forskolin, luminescence, 4.5 h, higher = more signal, called active from +8 up or from −8 down
[5] = forskolin-driven CRE-LacZ activity in PC12 – cell-based, CRE-LacZ reporter, forskolin-stimulated, primary screen (AID 1146); details: luminescence, 4.5 h, higher = more signal, called active from +8 up or from −8 down;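 further: PC12 cells with 6xCRE LacZ reporter stimulated by forskolin 10 µM; beta-galactosidase reporter signal reflecting CREB driven transcription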
[6] = target: Streptavidin (Streptomyces avidinii) (UniProt P22629); experiment: compounds binding control protein streptavidin – biophysical, small-molecule microarray, 635/667 nm fluorescence, artefact control for SMM compound annotation, primary screen (AID 1147); details: higher = more signal;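 further: signal reflects streptavidin binding to arrayed compounds as a control protein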
[7] = probe aInhba binding on compound microarray – biochemical, small-molecule microarray, 635/667 nm fluorescence, primary screen (AID 1148); details: higher = more signal;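 further: score merges 667nm spot fluorescence with signal-to-noise for antibody binding to printed compounds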
Torsin-1A (Homo sapiens) [8] = target: Torsin-1A (Homo sapiens) (UniProt O14656); experiment: TOR1A wild-type binding on microarray – cell lysate, small-molecule microarray, lysate, 635/667 nm, primary screen (AID 1149); details: COS7 hTOR1A-WT lysate, 635 nm fluorescence, higher = more signal
Torsin-1A (Homo sapiens) [9] = target: Torsin-1A (Homo sapiens) (UniProt O14656); experiment: torsin A mutant lysate binding on microarrays – cell lysate, small-molecule microarray, COS7 lysate, 635/667 nm fluorescence, primary screen (AID 1150); details: COS7 hTOR1A mutant lysate, 635 nm fluorescence, higher = more signal;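 further: score pools 667 nm emission and signal to noise measuring lysate protein binding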
[10] = test system: Sonic hedgehog protein (Shh); experiment: Sonic hedgehog microarray binding compounds – biochemical, small-molecule microarray, 635/667 nm fluorescence, primary screen (AID 1151); details: 635 nm fluorescence, higher = more signal;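 further: Shh protein binding to compounds spotted on small-molecule microarray slides; score combines spot fluorescence intensity with signal-to-noise across triplicate slides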

Sequence of Streptavidin (Streptomyces avidinii) (P22629 whole entry, looked up): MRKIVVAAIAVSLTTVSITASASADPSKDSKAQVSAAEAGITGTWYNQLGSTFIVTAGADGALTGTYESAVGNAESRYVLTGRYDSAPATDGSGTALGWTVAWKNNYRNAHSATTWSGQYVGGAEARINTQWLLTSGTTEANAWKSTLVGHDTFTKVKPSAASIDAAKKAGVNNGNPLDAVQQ
Sequence of Torsin-1A (Homo sapiens) (O14656 whole entry, looked up): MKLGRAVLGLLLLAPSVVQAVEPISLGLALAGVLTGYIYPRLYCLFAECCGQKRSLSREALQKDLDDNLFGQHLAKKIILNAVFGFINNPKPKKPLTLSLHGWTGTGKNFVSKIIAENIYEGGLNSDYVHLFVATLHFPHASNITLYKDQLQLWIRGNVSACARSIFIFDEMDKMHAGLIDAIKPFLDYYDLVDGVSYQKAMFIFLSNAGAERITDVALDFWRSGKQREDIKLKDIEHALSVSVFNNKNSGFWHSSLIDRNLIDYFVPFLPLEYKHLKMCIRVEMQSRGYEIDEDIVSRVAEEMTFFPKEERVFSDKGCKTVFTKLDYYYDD

Row | Compound | composite z-score [1] | z-score [2] | z-score [3] | z-score [4] | z-score [5] | composite z-score [6] | composite z-score [7] | composite z-score (Torsin-1A (Homo sapiens) [8]) | composite z-score (Torsin-1A (Homo sapiens) [9]) | composite z-score [10]
1 | C=CCN1Cc2ccccc2[C@@H]2OC(c3ccc(OCCCO)cc3)=N[C@]2(CCS(=O)(=O)c2ccccc2)C1=O | 1.02 | -2.93 (inactive) | -0.491 (inactive) | 2.65 (inactive) | -0.821 (inactive) | 0.316 | 0.122 | 0.625 | 0.969 | 1.77
2 | COc1ccc([Si](C)(C)[C@@H]2[C@@H](CC(=O)N3Cc4ccccc4C[C@H]3CO)O[C@]3(C(=O)N(Cc4cccc(N5CCC5=O)c4)c4ccccc43)[C@H]2C)cc1 | 0.103 | -3.42 (inactive) | -0.0211 (inactive) | 2.03 (inactive) | 1.34 (inactive) | 0.244 | -0.0463 | 0.589 | 0.61 | 1.45
3 | O=C1C2C=CC(C(O)C=Cc3ccc([N+](=O)[O-])cc3)N(n3cnnc3)C2C(=O)N1Cc1ccccc1 (stereo not given) | 0.0873 | -0.274 (inactive) | -0.871 (inactive) | -0.368 (inactive) | 0.343 (inactive) | 1.1 | 0.0589 | 1.95 | 2.16 | 0.287
4 | CCOC(=O)C1=CCC(c2ccc(F)cc2)N(S(=O)(=O)c2ccc(C)cc2)C1 (stereo not given) | 0.0848 | -2.8 (inactive) | 0.046 (inactive) | 0.481 (inactive) | -0.323 (inactive) | 0.407 | -0.0963 | 0.827 | 0.203 | -0.282
5 | COc1ccc([Si](C)(C)[C@@H]2[C@@H](CCn3cc([C@H](O)c4ccccc4)nn3)O[C@]3(C(=O)N(Cc4cccc(N5CCC5=O)c4)c4ccccc43)[C@H]2C)cc1 | -0.166 | -2.43 (inactive) | -1.1 (inactive) | -0.272 (inactive) | -0.144 (inactive) | 0.0185 | -0.0477 | 0.423 | 0.0953 | 0.71
6 | CCCCC(O)C1C=CC2C(=O)N(C)C(=O)C2N1N1CCCCC1 (stereo not given) | 0.0755 | 1.09 (inactive) | 0.382 (inactive) | 0.0535 (inactive) | 0.47 (inactive) | 0.0223 | 0.196 | 0.0748 | 0.845 | 0.0629
7 | C=CC[C@]1(C(=O)NCc2ccccc2)N=C(c2ccc(OCCCO)cc2)O[C@H]1c1ccccc1CN=[N+]=[N-] | 0.625 | -3.52 (inactive) | -0.728 (inactive) | 0.857 (inactive) | -0.116 (inactive) | 0.866 | 0.682 | -0.221 | 0.631 | -0.251
8 | O=C1OCCC=C[C@H]2OC34C=CCN(c5ccc(Cl)cc5)C(=O)[C@H]3N(CCCO)C(=O)[C@@H]4C12 (stereo not given in full) | -0.047 | -2.24 (inactive) | -0.925 (inactive) | -0.35 (inactive) | -0.336 (inactive) | -0.414 | -0.227 | -0.531 | -1.56 | 0.0088
9 | CC(=O)n1cc(C(O)C2C=CC3C(=O)NC(=O)C3N2Nc2ccccn2)c2ccccc21 (stereo not given) | 0.109 | 0.713 (inactive) | -0.781 (inactive) | -0.14 (inactive) | 0.593 (inactive) | 0.153 | 0.23 | 0.865 | 0.153 | 0.41
10 | C=C(CCCC)C(=O)CC[C@H](OC(=O)c1cccnc1)c1ccc(OCCO)cc1 | 0.0366 | -2.23 (inactive) | 0.192 (inactive) | 13.3 (active) | 2.15 (inactive) | -0.118 | 0.0903 | 0.471 | 0.546 | 0.381
11 | CCOC(=O)[C@H]1C/C=C/C[C@H](C(=O)OCC)C(=O)O[C@H]2[C@@H](OC)O[C@H](CO)[C@@H](OC(=O)c3ccc(Br)cc3)[C@@H]2OC1=O | 0.168 | -3.02 (inactive) | -0.79 (inactive) | 0.342 (inactive) | -0.0314 (inactive) | -0.0923 | 0.0464 | 0.441 | -0.15 | 0.473
12 | C=CCN1C(=O)[C@]2(Cc3ccccc3)N=C(c3ccc(OCCCO)cc3)O[C@@H]2c2ccccc21 | 0.611 | -3.85 (inactive) | 0.000807 (inactive) | 2.97 (inactive) | -1.79 (inactive) | 0.752 | 0.13 | 0.443 | 0.842 | 1.79
13 | COc1cc(CO)cc(I)c1O[C@H]1C=C(C(=O)NCCO)C[C@@H](N(C(=O)c2cc3ccccc3oc2=O)C2CCCCCC2)[C@@H]1O | 0.021 | -2.46 (inactive) | -0.269 (inactive) | -0.153 (inactive) | -0.94 (inactive) | 0.0378 | -0.157 | -0.113 | 0.347 | 1.33
14 | O=C(CS)NCCCCCNC(=O)[C@@H]1C[C@@H]2C(=O)NCC(=O)N2[C@@H]1c1ccc(O)cc1 | -0.0716 | -0.454 (inactive) | -0.171 (inactive) | 0.281 (inactive) | 0.208 (inactive) | -0.618 | 0.0275 | 0.507 | 0.0395 | 1.44
15 | COc1ccc(NN2C(C(O)c3ccc(N(C)C)cc3)C=CC3C(=O)N(C4CCCCC4)C(=O)C32)cc1 (stereo not given) | 0.66 | -0.759 (inactive) | -0.805 (inactive) | -0.583 (inactive) | -0.249 (inactive) | 1.46 | 0.346 | 0.0944 | 1.11 | 0.0202
16 | N#Cc1ccc(C(O)C2C=CC3C(=O)N(c4ccccc4)C(=O)C3N2Nc2ccccc2F)cc1 (stereo not given) | 0.286 | -2.92 (inactive) | -0.826 (inactive) | -0.107 (inactive) | -0.852 (inactive) | 0.0289 | -0.0986 | -0.291 | -0.301 | -0.234
17 | C[C@H]1C2[C@H](Cc3ccccc3)NC(=O)[C@]23C(=O)NCC(=O)N2CCC[C@H]2C(=O)NC/C=C/CCC/C=C/C3[C@@H]2O[C@]12C (stereo not given in full) | -0.376 | -1.02 (inactive) | 0.785 (inactive) | 1.32 (inactive) | -1.25 (inactive) | -1.3 | -0.179 | -0.793 | -0.333 | 0.468
18 | Cc1ccc([C@H]2C(C(=O)O)=CCN2S(=O)(=O)c2ccc(C)cc2)cc1 | -0.171 | -0.849 (inactive) | 0.668 (inactive) | -0.48 (inactive) | -0.119 (inactive) | 0.468 | 0.0108 | 0.593 | 0.435 | 0.0688
19 | COCCOC(=O)N1C(=O)[C@@]2(c3cc(C#CC4(O)CCCCCC4)ccc31)[C@H](C(=O)Nc1nc3ccccc3s1)[C@H]1C(=O)O[C@H](c3ccccc3)[C@H](c3ccccc3)N1[C@@H]2c1ccc(OCCO)cc1 | 0.564 | -3.02 (inactive) | -1.1 (inactive) | -0.748 (inactive) | 1.65 (inactive) | 0.587 | 0.366 | 0.669 | 0.849 | 1.42
20 | CN(C)C(=O)[C@]1(Cc2ccccc2)N=C(c2ccc(OCCCO)cc2)O[C@@H]1c1ccccc1N=[N+]=[N-] | 0.435 | -4.22 (inactive) | 0.54 (inactive) | -0.459 (inactive) | -1.58 (inactive) | 1.06 | 0.143 | 0.37 | 0.523 | 0.0841
21 | CN1C(=O)C2C=CC(C(O)c3c(F)cccc3Cl)N(NC(=O)OC(C)(C)C)C2C1=O (stereo not given) | 0.213 | 0.736 (inactive) | 0.232 (inactive) | 0.622 (inactive) | 0.947 (inactive) | 1.18 | 0.181 | 0.622 | 0.591 | -0.0049
22 | CC(c1ccccc1)C(O)C1C=CC2C(=O)N(C)C(=O)C2N1NC(=O)OC(C)(C)C (stereo not given) | 0.472 | 0.834 (inactive) | 0.059 (inactive) | 0.622 (inactive) | -0.434 (inactive) | 2.15 | 0.19 | 0.516 | 1.13 | -0.656
23 | [N-]=[N+]=Nc1ccccc1C[C@@]1(C(=O)N2CCCCC2)N=C(c2ccc(OCCCO)cc2)O[C@@H]1c1ccccc1N=[N+]=[N-] | 0.648 | -5.13 (inactive) | 0.989 (inactive) | 0.801 (inactive) | -0.929 (inactive) | 1.33 | 0.404 | 0.46 | 0.585 | 0.248
24 | O=C1OCCC=C[C@H]2OC34C=CCN(CCN5CCOCC5)C(=O)[C@H]3N(CCCCCO)C(=O)[C@@H]4C12 (stereo not given in full) | -0.135 | 0.201 (inactive) | -0.199 (inactive) | 1.14 (inactive) | 0.25 (inactive) | 1.38 | -0.253 | 1.14 | 1.52 | 0.139
25 | CC(C)Cc1ccc(CN2CC[C@@H](N)C2)cc1 | -0.544 | -3.26 (inactive) | -1.53 (inactive) | -0.688 (inactive) | 1.52 (inactive) | -1.27 | -0.0357 | -1.79 | -0.677 | -0.0963
26 | CCCC(=O)N(CCc1c[nH]c2ccccc12)[C@@H]1CC(C(=O)NCCO)=C[C@H](Oc2c(I)cc(CO)cc2OC)[C@H]1O | -0.0727 | -0.0737 (inactive) | -0.396 (inactive) | 0.486 (inactive) | -0.887 (inactive) | -0.268 | -0.128 | -0.24 | 0.0165 | -0.251
27 | COc1ccc([C@H]2C[C@H]3C(I)=C[C@@H]2C(=O)[C@]32CO2)cc1 | -0.149 | -0.307 (inactive) | -0.125 (inactive) | 5.38 (inactive) | -1.6 (inactive) | 1.25 | -0.152 | -0.067 | -0.126 | 0.817
28 | COc1ccc(C(O)C2C=CC3C(=O)N(C)C(=O)C3N2NC(=O)OC(C)(C)C)c2ccccc12 (stereo not given) | 0.364 | -0.144 (inactive) | -0.0855 (inactive) | 1.58 (inactive) | -0.0415 (inactive) | 1.13 | -0.137 | 0.177 | 0.644 | -0.416
29 | COc1ccc([Si](C)(C)[C@H]2[C@H](CC(=O)N3CCC[C@H]3CO)O[C@@]3(C(=O)N(Cc4cccc(N5CCOC5=O)c4)c4ccccc43)[C@@H]2C)cc1 | 0.307 | -5.09 (inactive) | 0.621 (inactive) | 0.395 (inactive) | -0.135 (inactive) | 0.0063 | -0.0468 | 0.716 | 0.58 | 1.99
30 | O=C1O[C@H](c2ccccc2)[C@H](c2ccccc2)N2[C@H]1[C@@H](C(=O)NC[C@H](O)c1ccccc1)[C@]1(C(=O)Nc3ccccc31)[C@H]2c1ccc(O)cc1 | 0.378 | -1.1 (inactive) | -1.25 (inactive) | -1.29 (inactive) | -0.423 (inactive) | 0.287 | -0.128 | 0.643 | 0.506 | 1.5
